PubChem BioAssay (NCI)
About 79,000 compounds went through this panel and 15% of them were active in at least one assay; those are over-represented in the sample as a whole. Calls of active or inactive are those of the source. Rule as the data show it: active = growth inhibition above about 70%; inactive = the rest.

How the values were obtained:
[1] = NCI Yeast Anticancer Drug Screen. Data for the rad50 strain (AID 155);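 also: 0% = growth of vehicle-only cultures of the same strain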; settings: S. cerevisiae rad50 strain growth inhibition, hits give high values
In short: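 Growth of the mutant yeast was measured after compound exposure and referenced to vehicle-treated cultures.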

[2] = NCI Yeast Anticancer Drug Screen. Data for the mec2-1 strain (AID 157); settings: S. cerevisiae mec2-1 strain, hits give high values
In short: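 Mutant yeast (mec2-1) grown with compound; growth inhibition relative to vehicle control reported.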

[3] = NCI Yeast Anticancer Drug Screen. Data for the sgs1 mgt1 strain (AID 161);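 also: 0% = growth of cultures given vehicle only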; settings: S. cerevisiae sgs1 mgt1 strain, hits give high values
In short: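 Percent growth inhibition was derived by comparing compound-exposed mutant yeast with vehicle-exposed cultures. The strain carries alterations in DNA damage repair.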

[4] = NCI Yeast Anticancer Drug Screen. Data for the cln2 rad14 strain (AID 165);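 also: 0% = growth equal to vehicle treated cultures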; settings: S. cerevisiae cln2 rad14 strain, hits give high values
In short: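 Readout is yeast growth inhibition versus vehicle-treated controls, using a strain with cln2 and rad14 alterations exposed to compound.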

[5] = NCI Yeast Anticancer Drug Screen. Data for the bub3 strain (AID 167); settings: S. cerevisiae bub3 mutant strain, hits give high values
In short: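 Whole-cell yeast assay. The mutant strain was incubated with compounds, and growth inhibition was determined by comparison with vehicle-treated cells.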

[6] = NCI Yeast Anticancer Drug Screen. Data for the mlh1 rad18 strain (AID 175); settings: S. cerevisiae mlh1 rad18 strain growth inhibition, hits give high values
In short: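 Genetically defined yeast (DNA repair-deficient) exposed to compounds; growth inhibition determined relative to vehicle.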

[7] = at 5.0 µM (retest, dose inferred, filed as 0.5)
[8] = at 50.0 µM (retest, dose inferred, filed as 5.0)

Measured: growth inhibition

Cc1c(N=Nc2cccc(F)c2)c(-c2ccccc2)nn1C(N)=S
inactive: [1]; [7] 14% | [2]; [7] 1% | [3]; [7] 3% | [4]; [7] -5% | [5]; [7] 1% | [6]; [7] 0%
active: [1]; [8] 97% | [1]; at 50.0 µM 99.2% | [2]; [8] 98% | [2]; at 50.0 µM 99.4% | [3]; [8] 99% | [3]; at 50.0 µM 99.4% | [4]; [8] 96% | [4]; at 50.0 µM 99.1% | [5]; [8] 97% | [5]; at 50.0 µM 99.5% | [6]; [8] 98% | [6]; at 50.0 µM 99.2%

O=c1[nH]c2c([N+](=O)[O-])cc(Cl)cc2nc1/C=C(\O)c1ccc(F)cc1
active: [1]; at 50.0 µM 71.1% | [3]; at 50.0 µM 73.4% | [6]; at 50.0 µM 87.3%
inactive: [1]; [7] 12% | [1]; [8] 64% | [2]; [7] -6% | [2]; [8] 23% | [2]; at 50.0 µM 42.8% | [3]; [7] 3% | [3]; [8] 54% | [4]; [7] 5% | [4]; [8] 42% | [4]; at 50.0 µM 42.2% | [5]; [7] 2% | [5]; [8] 41% | [5]; at 50.0 µM 43.5% | [6]; [7] -3% | [6]; [8] 65%

CCOC1=C(c2ccccc2)Sc2ccc(C)cc2C1c1ccc(C)cc1 (centres undefined)
inactive: [1]; [7] 15% | [1]; [8] 35% | [1]; at 50.0 µM 60.2% | [2]; [7] 0% | [3]; [7] 10% | [4]; [7] -4% | [4]; [8] 51% | [4]; at 50.0 µM 13.1% | [5]; [7] -3% | [5]; [8] 61% | [6]; [7] -2%
active: [2]; [8] 76% | [2]; at 50.0 µM 78.2% | [3]; [8] 81% | [3]; at 50.0 µM 95.3% | [5]; at 50.0 µM 90% | [6]; [8] 81% | [6]; at 50.0 µM 82.9%

CC(=O)OCC1OC(OC2C=C(O[Si](C)(C)C)C[C@H]3C(=O)C=CC(=O)[C@@H]23)C(OC(C)=O)C(OC(C)=O)C1OC(C)=O (some centres undefined)
inactive: [1]; [7] 6% | [1]; at 50.0 µM 58.6% | [2]; [7] 1% | [2]; at 50.0 µM 59.2% | [3]; [7] 2% | [3]; at 50.0 µM 31.4% | [4]; [7] 2% | [4]; at 50.0 µM 4.5% | [5]; [7] 3% | [5]; at 50.0 µM 15.1% | [6]; [7] 3% | [6]; at 50.0 µM 54.6%
active: [1]; [8] 96% | [2]; [8] 98% | [3]; [8] 98% | [4]; [8] 88% | [5]; [8] 93% | [6]; [8] 97%

COC(=O)NNc1c([N+](=O)[O-])cnn(-c2ccccc2)c1=O
inactive: [1]; [7] 18% | [1]; [8] 56% | [1]; at 50.0 µM 14.9% | [2]; [7] -5% | [2]; [8] 10% | [2]; at 50.0 µM 0.55% | [3]; [7] -1% | [3]; [8] -14% | [3]; at 50.0 µM 14% | [4]; [7] 9% | [4]; [8] 32% | [4]; at 50.0 µM 30% | [5]; [7] 11% | [5]; [8] 26% | [5]; at 50.0 µM 0.9% | [6]; [7] -11% | [6]; [8] -12% | [6]; at 50.0 µM -8.15%

CCc1nc(N)nc(N)c1-c1ccc(NCCCN)c([N+](=O)[O-])c1
inactive: [1]; [7] -15% | [1]; [8] -17% | [1]; at 50.0 µM 69.7% | [2]; [7] 17% | [2]; [8] -2% | [2]; at 50.0 µM 44.8% | [3]; [7] -19% | [3]; [8] -36% | [3]; at 50.0 µM 69.2% | [4]; [7] -15% | [4]; [8] -5% | [4]; at 50.0 µM 69% | [5]; [7] -44% | [5]; [8] -18% | [5]; at 50.0 µM 6.45% | [6]; [7] -17% | [6]; [8] -36%
active: [6]; at 50.0 µM 82.5%

NCC(O)CSc1ccc(Cl)c(Cl)c1 (centres undefined)
inactive: [1]; [7] 2% | [1]; [8] 11% | [1]; at 50.0 µM 8.95% | [2]; [7] -2% | [2]; [8] -4% | [2]; at 50.0 µM 14.2% | [3]; [7] 1% | [3]; [8] 16% | [3]; at 50.0 µM 18.8% | [4]; [7] 5% | [4]; [8] 9% | [5]; [7] 3% | [5]; [8] 3% | [5]; at 50.0 µM 17.2% | [6]; [7] 4% | [6]; [8] 7% | [6]; at 50.0 µM 11.4%
active: [4]; at 50.0 µM 74.8%

C/C(=N\NC(=S)N1CC(C)OC(C)C1)c1ncccn1 (centres undefined)
active: [1]; [8] 81% | [1]; at 50.0 µM 99.5% | [2]; [8] 100% | [2]; at 50.0 µM 99.4% | [3]; [8] 100% | [3]; at 50.0 µM 99.5% | [4]; [8] 99% | [4]; at 50.0 µM 99.2% | [5]; [8] 99% | [5]; at 50.0 µM 99.3% | [6]; [7] 80% | [6]; [8] 99% | [6]; at 50.0 µM 99.3%
inactive: [1]; [7] 53% | [2]; [7] 43% | [3]; [7] 52% | [4]; [7] 52% | [5]; [7] 44%
